# Screening results as filed in PubChem BioAssay.
# MCF10A rereplic: A quantitative high throughput screen for small molecules that induce DNA re-replication in MCF 10a normal breast cells; MCF 10A DNA re-replication, Hoechst nuclear intensity, 48 h; Potency, µM (doses to about 46.1 µM), inactives show at the highest dose activity, positive = re-replication, usual class: activators; actives 2.9% (n = 350,000); also: % of control where 0% means no effect; nearly all actives have a fitted effect of over 50% in size
# KB-V1 cytotox: qHTS assay for MDR1-selective chemotherapeutics: Primary screen using the drug-selected MDR subline cells KB-V1 | KB-V1 MDR cells viability, CellTiter-Glo, 72 h | Potency, µM (titrated, usually from 46.1 µM), usual class: cytotoxic | actives 3.4% (n = 400,000) | AID 1347076, 2019; also: % is scaled to controls: 0 for no effect and ±100 for the full control effect; nearly all actives have a fitted effect of over 60% in size
#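 Compound-treated KB-V1 multidrug-resistant cells, 72 h, 37 degrees C; viability by CellTiter-Glo. Fitted qHTS curves give the values.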
# KB-3-1 cytotox: qHTS assay for MDR1-selective chemotherapeutics: Primary screen using the parental adenocarcinoma cell KB-3-1; actives 1.4% (n = 400,000); AID 1347075, 2019; Potency, µM (top dose mostly 46.1 µM), actives largely listed as cytotoxic; KB-3-1 viability, CellTiter-Glo ATP luminescence, 72 h; also: % is scaled to controls: 0 for no effect and ±100 for the full control effect; nearly all actives have a fitted effect of over 60% in size
#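 Using CellTiter-Glo luminescence, growth of non-resistant KB-3-1 adenocarcinoma cells is assessed 72 h after pin-tool compound addition at 37 °C. Normalized responses across the concentration series yield fitted curves.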
# PINK1 expr mod: A Quantitative High throughput Screen to Identify Chemical Modulators of PINK1 Expression. actives 0.2% (n = 410,000). Potency, µM (highest dose often 76.6 µM), for the others: top-dose activation (PINK1 increase), usual class: activators. PINK1 immunofluorescence, high-content cytometry, 24 h. AID 624263, 2012; active = well fitted activation curve with a large enough effect; inconclusive = small, poorly fitted or top-dose-only effect; cell line not stated here; also: % of control where 0% means no effect; nearly all actives have a fitted effect of over 65% in size
#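 Compound titrations (5 concentrations, 24 h) on a stable cell line; DMSO and CCCP controls. Endpoint: fixed-cell PINK1 immunofluorescence with mitochondrial, cell and nuclear markers, scanned by microplate cytometer.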
# PTAP TSG101 blk: qHTS Assay for Iinhibitors of HIV-1 Budding by Blocking the Interaction of PTAP/TSG101; Tumor susceptibility gene 101 protein (Homo sapiens), Q99816; Fluorescence polarization, FITC-PTAP peptide / Tsg101 binding; Potency, µM (top dose mostly 115 µM), for the others: top-dose activity change, negative = inhibition, most hits filed as inhibitors; 340,000 tested, under 10 active; active = well fitted inhibition curve with a large enough effect in the main read-out, with a control signal flat, not every such curve was filed as active; inconclusive = small, poorly fitted or top-dose-only effect, or effect the other way, or a change in a side signal; inactive = no such curve, though single readings can be large or run the other way; also: % of control where 0% means no effect
# Target sequence (Q99816 whole entry, looked up): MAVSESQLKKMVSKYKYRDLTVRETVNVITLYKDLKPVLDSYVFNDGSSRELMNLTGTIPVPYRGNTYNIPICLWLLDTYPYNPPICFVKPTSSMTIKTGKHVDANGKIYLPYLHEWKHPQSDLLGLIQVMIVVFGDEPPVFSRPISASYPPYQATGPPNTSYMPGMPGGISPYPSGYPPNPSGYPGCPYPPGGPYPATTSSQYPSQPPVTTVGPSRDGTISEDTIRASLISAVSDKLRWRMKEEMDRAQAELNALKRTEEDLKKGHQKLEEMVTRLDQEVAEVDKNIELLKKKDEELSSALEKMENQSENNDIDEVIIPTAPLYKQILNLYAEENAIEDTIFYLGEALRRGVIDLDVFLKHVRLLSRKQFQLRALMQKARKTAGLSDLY
#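 FP read-out: FITC-PTAP peptide, 50 nM final, binding Tsg101 binding domain, 10 uM final; 20 min, r.t.; 10 mM HEPES pH 7.5, 0.15 M NaCl, 0.01% Tween 20, 3 mM EDTA, 0.1 mM TCEP.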
# SW480 rereplic: A quantitative high throughput screen for small molecules that induce DNA re-replication in SW480 colon adenocarcinoma cells; SW480 DNA re-replication, Hoechst DNA content imaging, 48 h; Potency, µM (titrated, usually from 46.1 µM), inactives show at the top dose re-replication activation, hits mostly activators; actives 1.8% (n = 340,000); AID 624297, 2012; also: % of control where 0% means no effect; nearly all actives have a fitted effect of over 55% in size
#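 Image-based DNA-content assay: after two days of treatment, nuclei were labelled with the DNA dye Hoechst and imaged, and hits were compounds raising the count of nuclei showing high fluorescence intensity.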
# * hit, by the source's call; i = inactive; ? = inconclusive; . = no result shown; [ ] = dose if it differs, or a comment. This is a sample that favours compounds with a hit; in the whole collection about 6.8% have one here. Unless noted, calls follow the shape of the dose curve; as a rule, active = well fitted curve in the direction sought with a large enough effect; inconclusive = small, poorly fitted or top-dose-only effect, or another doubt; inactive = no such curve, though single readings can be large; an effect the other way counts as inactive or inconclusive. Potency is read from the fitted curve at half-maximal effect.
SMILES,MCF10A rereplic,KB-V1 cytotox,KB-3-1 cytotox,PINK1 expr mod,PTAP TSG101 blk,SW480 rereplic
CCOC(=O)Nc1ccc2c(c1)C(=NNC(N)=S)c1ccccc1-2,?,23µM*,?,-2%,-1%,?
OCC1CCCN(c2nc3cc4c(cc3cc2CNCc2cccc(C(F)(F)F)c2)OCO4)C1 (stereo not given),.,.,.,0%,.,.
Cc1ccc(C(=O)COC(=O)COc2ccccc2[N+](=O)[O-])s1,-6%,i,i,0%,-2%,-4%
O=C(CCNS(=O)(=O)c1ccc(Cl)cc1)N1CCN(c2ncccn2)CC1,6%,?,?,0%,0%,-3%
O=C(Nc1nc2c(F)cc(F)cc2s1)c1ccc([N+](=O)[O-])o1,12µM*,i,10µM*,16%,-3%,9.2µM*
CCOc1ccc(S(=O)(=O)NCCC(=O)N2CCN(c3ncccn3)CC2)cc1,-9%,18µM*,i,-1%,-3%,-10%
CSc1ccccc1NC(=O)CN1c2ccccc2CC1C (stereo not given),?,i,i,-1%,-6%,8.2µM*
Clc1cccc(Cl)c1C1Nc2cccc3cccc(c23)N1,18µM*,i,?,3%,-3%,?
O=c1cc(-c2ccccc2)oc2ccc3ccccc3c12,.,21µM*,i,1%,.,.
CCn1c2ccccc2c2cc(/C=N/O)ccc21,2%,12µM*,i,-3%,1%,4.1µM*
COc1ccc(NC(=O)c2ccc3c(=O)n4nc(Nc5cccc(Cl)c5C)sc4nc3c2)cc1,.,?,i,0%,.,.
CC(C)(C)CC(C)(C)NC(=S)NC1CCN(Cc2ccccc2)CC1,?,5.2µM*,?,6%,0%,?
COCCCN1C(=O)C(CC(=O)NCc2cccc3ccccc23)CC(C(=O)N2CCOCC2)=C1C (stereo not given),.,i,i,2%,.,.
CCC1CN(CCNC(=O)c2cccc3nccnc23)Cc2cc(OC)ccc2O1 (stereo not given),.,.,.,-1%,.,.
CCOC(=O)c1c(NC(=O)C(C)Sc2cn(CCNC(=O)c3c(F)cccc3F)c3ccccc23)sc2c1CCC2 (stereo not given),.,i,i,0%,.,.
Oc1ccc(-c2csc(-c3ccccc3)n2)cc1O,2%,15µM*,?,2%[38.3 µM],-2%,-7%
O=C(CCN1C(=O)/C(=C/c2ccccc2F)SC1=S)N[C@@H](CO)Cc1ccccc1,?,i,?,2%,-4%,22µM*
Cc1cc(NC(=O)CN2C(=O)C(C)(C)c3ccccc32)ccc1Br,.,i,i,?,.,.
COc1ccc(CNC(=O)Cc2c(C)c3cc4c(C)coc4c(C)c3oc2=O)cc1,.,.,.,0%,.,.
CC(C)c1c(C(=O)N/N=C/c2ccc(Cl)cc2Cl)nnn1-c1nonc1N,2%,i,i,8%,5%,-9%
CC(C)Nc1nnc(SCC(=O)Nc2ccc3c(c2)C(=O)c2ccccc2C3=O)s1,?,10µM*,?,-4%,0%,-44%
COc1ccc(-c2nnc(NC(=O)c3ccc(S(=O)(=O)N(C)CC4CCCO4)cc3)o2)c(OC)c1 (stereo not given),?,5.8µM*,i,2%,-3%,?
CCCCCCn1ccc(=N)cc1,2%,i,8.2µM*,2%,-1%,-5%
Cc1ccc(OCCCCNC(C)(C)C)c([N+](=O)[O-])c1,-5%,23µM*,i,-1%,0%,-18%
COc1ccc(Cl)cc1NC(=O)CCN1C(=O)c2ccccc2Sc2ncccc21,.,.,.,1%,.,.
SMILES,MCF10A rereplic,KB-V1 cytotox,KB-3-1 cytotox,PINK1 expr mod,PTAP TSG101 blk,SW480 rereplic
CCCCCCC[n+]1ccc(/C=C/c2c[nH]c3ccccc23)c2ccccc21,.,?,7.3µM*,.,.,.
CCCCc1c(-c2ccccc2OC)ncn1CCc1ccccc1,.,12µM*,?,?,.,.
O=P(O)(O)O,-2%,.,.,.,.,-4%
COc1cc(-c2cnc3ccccc3c2)cc2c1OCCN(S(=O)(=O)C[C@]13CC[C@H](CC1=O)C3(C)C)C2,.,.,.,0%,.,.
CC(=O)C1=C(O)C(=O)N(c2ccccn2)C1c1ccccc1[N+](=O)[O-] (stereo not given),?,i,i,5%,-2%,21µM*
COc1ccc(CNC(=O)/C=C/c2ccccc2[N+](=O)[O-])cc1,1%,i,i,10%,-2%,3%
NC(=O)c1cnn2c(C(F)(F)F)cc(-c3ccc(F)cc3)nc12,11%,13µM*,i,-2%,-7%,-6%
CC(=O)N1CC=C2C(C#N)=C(N)C(C#N)(C#N)C(C)C2C1 (stereo not given),0%,i,i,0%,-4%,-3%
COC(=O)Cn1c(=O)c2c(n(Cc3ccccc3)c1=O)N/C(=C/c1ccc(OC)cc1)C2=O,18µM*,i,i,2%,4%,21µM*
CC(=O)Nc1ccc(NC(=O)C2CCN(S(=O)(=O)c3ccc4c(c3)OCCO4)CC2)cc1,13%,i,i,-1%,0%,-6%
Cc1ccc(-n2c(Cc3cccn3C)nnc2SCC(=O)NCc2ccc3c(c2)OCO3)cc1,-8%,15µM*,?,-2%[38.3 µM],2%,-2%
COc1ccc(NC(=O)Cn2c(=O)n(C(C)C)c(=O)c3oc4ccccc4c32)cc1Cl,.,.,.,0%,.,.
CCn1c(=O)n(CC)c2cc(NS(=O)(=O)c3ccccc3)ccc21,8%,i,?,0%,-1%,3%
COc1ccc(OC)c(/C=C/c2[nH]c(=O)[nH]c(=O)c2[N+](=O)[O-])c1,5.2µM*,i,i,-1%,2%,2%
